Test results published in PubChem BioAssay (EPA / NIEHS).
Records with an inconclusive call do not appear. Calls of active or inactive are those of the source. How the source made its calls, unless noted: active means hit-call score of the fitted dose curve at least 0.9, where 1 is the maximum; inactive means score below 0.9.

How the values were obtained:
[1] = target: Paired box protein Pax-6 (Homo sapiens) (UniProt P26367); test: ATG_Pax6_CIS: Attagene CIS-FACTORIAL HepG2 Assay for human Paired Box 6 (PAX6) (AID 2282956); conditions: HepG2 CIS-FACTORIAL PAX6 reporter transcription, RNA readout; actives raise or lower the signal
Sequence of Paired box protein Pax-6 (Homo sapiens) (P26367 whole entry, looked up): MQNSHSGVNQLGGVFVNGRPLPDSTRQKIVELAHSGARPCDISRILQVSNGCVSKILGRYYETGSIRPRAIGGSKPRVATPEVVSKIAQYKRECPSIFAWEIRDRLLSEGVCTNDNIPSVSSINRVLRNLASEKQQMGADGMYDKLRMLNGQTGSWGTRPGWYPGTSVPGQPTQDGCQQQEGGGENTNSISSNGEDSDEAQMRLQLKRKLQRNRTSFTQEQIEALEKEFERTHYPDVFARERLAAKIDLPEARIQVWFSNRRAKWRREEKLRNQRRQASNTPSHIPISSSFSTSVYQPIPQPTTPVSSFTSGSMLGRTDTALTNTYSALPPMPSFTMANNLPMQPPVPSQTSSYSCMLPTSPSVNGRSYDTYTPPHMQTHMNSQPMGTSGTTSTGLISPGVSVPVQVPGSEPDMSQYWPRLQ
Procedure, shortened: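 Fluorescent RT-PCR products separated by capillary electrophoresis report PAX6-linked promoter mRNA in HepG2 cells 24 h post-dose. Curves fitted bidirectionally, DMSO as negative control.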

[2] = ATG_PXRE_CIS: Attagene CIS-FACTORIAL HepG2 Assay for human Pregnane X Receptor Element (PXRE) (AID 2282957); conditions: HepG2 Attagene CIS-FACTORIAL PXRE reporter, mRNA; actives raise or lower the signal
Procedure, shortened: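 Read-out: fluorescence of reporter-specific RT-PCR products resolved by capillary electrophoresis, fitted bidirectionally relative to DMSO. Human HepG2 liver cells carried transfected cis-promoter reporter units and were exposed to chemicals for 24 h.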

[3] = ATG_PPRE_CIS: Attagene CIS-FACTORIAL HepG2 Assay for human Peroxisome Proliferator-activated Response Element (PPRE) (AID 2282958); conditions: HepG2 PPRE cis-element reporter, Attagene transcription factor profiling; actives raise or lower the signal
Procedure, shortened: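 HepG2 cells transiently transfected with multiplexed cis-element reporter units measure endogenous transcription factor activity. After 24 h compound exposure, reporter mRNA is quantified by RT-PCR, 6-FAM labeling, HpaI digestion and capillary electrophoresis; bidirectional fits are made against DMSO baseline.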

[4] = ATG_RORE_CIS: Attagene CIS-FACTORIAL HepG2 Assay for human RAR-related Orphan Receptor Element (RORE) (AID 2282959); conditions: HepG2 Attagene cis-factorial RORE reporter, mRNA; actives raise or lower the signal
Procedure, shortened: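 HepG2 cells transiently transfected with multiple cis-element reporter transcription units, exposed to chemical for 24 h. Reporter mRNA quantified by RT-PCR, 6-FAM primer-extension labeling, HpaI digestion and capillary electrophoresis; bidirectional fit versus DMSO baseline.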

[5] = ATG_Sox_CIS: Attagene CIS-FACTORIAL HepG2 Assay for human SRY-box transcription factor (SOX) (AID 2282960); conditions: HepG2 Attagene cis-factorial SOX reporter, mRNA; actives raise or lower the signal
Procedure, shortened: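 HepG2 cells transiently transfected with cis-element-driven multiple reporter transcription units, dosed 24 h; reporter mRNA measured by RT-PCR, FAM labelling, HpaI digestion and capillary electrophoresis. Bidirectional fit versus DMSO baseline.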

[6] = target: Transcription factor Sp1 (Homo sapiens) (UniProt P08047); test: ATG_Sp1_CIS: Attagene CIS-FACTORIAL HepG2 Assay for human Specificity Protein 1 (Sp1) (AID 2282961); conditions: HepG2 Sp1 cis-reporter transcription, actives raise or lower the signal
Sequence of Transcription factor Sp1 (Homo sapiens) (P08047 whole entry, looked up): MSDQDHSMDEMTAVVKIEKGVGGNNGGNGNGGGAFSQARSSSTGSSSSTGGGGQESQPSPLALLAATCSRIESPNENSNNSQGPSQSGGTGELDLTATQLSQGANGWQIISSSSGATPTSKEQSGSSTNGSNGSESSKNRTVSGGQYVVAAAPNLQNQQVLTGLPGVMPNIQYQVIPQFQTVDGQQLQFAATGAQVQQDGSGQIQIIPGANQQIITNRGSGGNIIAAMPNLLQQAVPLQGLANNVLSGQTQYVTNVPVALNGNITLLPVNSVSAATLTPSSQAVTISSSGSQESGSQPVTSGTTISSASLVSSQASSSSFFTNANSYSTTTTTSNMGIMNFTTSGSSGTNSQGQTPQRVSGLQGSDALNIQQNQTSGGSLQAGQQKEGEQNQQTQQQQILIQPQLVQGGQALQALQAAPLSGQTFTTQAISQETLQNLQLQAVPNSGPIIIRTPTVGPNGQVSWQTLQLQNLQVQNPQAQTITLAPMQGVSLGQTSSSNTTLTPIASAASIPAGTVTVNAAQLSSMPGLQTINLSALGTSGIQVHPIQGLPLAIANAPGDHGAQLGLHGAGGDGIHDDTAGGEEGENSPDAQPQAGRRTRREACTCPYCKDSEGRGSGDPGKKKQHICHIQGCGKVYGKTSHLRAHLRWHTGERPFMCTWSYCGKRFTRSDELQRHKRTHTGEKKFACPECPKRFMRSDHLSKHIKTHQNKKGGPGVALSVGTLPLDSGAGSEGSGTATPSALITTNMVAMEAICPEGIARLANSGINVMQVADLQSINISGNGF
Procedure, shortened: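 HepG2 cells transiently transfected with multiple reporter transcription units driven by cis-regulatory elements; Sp1-responsive reporter mRNA measured 24 h after dosing by RT-PCR and capillary electrophoresis fluorescence, fitted bidirectionally against DMSO baseline.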

[7] = ATG_SREBP_CIS: Attagene CIS-FACTORIAL HepG2 Assay for human Sterol Regulatory Element Binding (SREBP) (AID 2282962); conditions: HepG2 Attagene cis-factorial SREBP reporter, mRNA; actives raise or lower the signal
Procedure, shortened: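 Endogenous factor activity is measured in HepG2 through multiplexed reporter units under cis-element control. Following a 24 h incubation, reporter transcripts are reverse-transcribed, PCR-amplified and sized by capillary electrophoresis; activity is fitted in both directions relative to DMSO.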

[8] = ATG_TA_CIS: Attagene CIS-FACTORIAL HepG2 Assay for human TA Basal Promoter (AID 2282964); conditions: HepG2 Attagene CIS-factorial TA basal promoter reporter; actives raise or lower the signal
Procedure, shortened: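 HepG2 cells transiently transfected with multiplexed cis-promoter reporter units, dosed 24 h. Reporter mRNA measured by RT-PCR, 6-FAM labelling, HpaI digestion and capillary electrophoresis; bidirectional fit versus DMSO baseline, serving as background control.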

[9] = ATG_TCF_b_cat_CIS: Attagene CIS-FACTORIAL HepG2 Assay for human T-Cell-Factor with beta-catenin (TCF/b-cat) (AID 2282965); conditions: HepG2 TCF/beta-catenin cis-reporter transcription, actives raise or lower the signal
Procedure, shortened: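 HepG2, transient MRTU transfection, cis-element-driven reporters (endogenous TFs). 24 h compound exposure. Readout: reporter mRNA by RT-PCR + 6-FAM primer extension, HpaI digest, capillary electrophoresis. Gain/loss fit vs DMSO baseline.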

[10] = ATG_TAL_CIS: Attagene CIS-FACTORIAL HepG2 Assay for human TAL Basal Promoter (AID 2282966); conditions: HepG2 Attagene cis-factorial TAL promoter reporter; actives raise or lower the signal;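 further: background control endpoint measuring basal TAL promoter reporter mRNA not a specific factor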
Procedure, shortened: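 HepG2, transient MRTU transfection, 24 h compound exposure; RNA → oligo(dT) RT → PCR → 6-FAM primer extension → HpaI digest → CE fluorescence. Bidirectional curve fit vs DMSO. Background-control readout.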

[11] = ATG_VDRE_CIS: Attagene CIS-FACTORIAL HepG2 Assay for human Vitamin D Receptor Element (VDRE) (AID 2282968); conditions: HepG2 VDRE cis-reporter transcription, actives raise or lower the signal
Procedure, shortened: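 Transient MRTU transfection of HepG2, 24 h compound exposure. Readout: reporter transcripts via RT-PCR and capillary electrophoresis, fluorescence. Bidirectional fit vs DMSO.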

[12] = target: Nuclear receptor subfamily 1 group I member 3 (Homo sapiens) (UniProt Q14994); test: ATG_CAR_TRANS: Attagene TRANS-FACTORIAL HepG2 Assay for human Constitutive Androstane Receptor (CAR) (AID 2282969; active means hit-call score of the fitted dose curve at least 0.9, where 1 is the maximum;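 further: activators raise reporter mRNA above DMSO so AC50 marks induction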); conditions: HepG2 Attagene TRANS-FACTORIAL CAR reporter
Sequence of Nuclear receptor subfamily 1 group I member 3 (Homo sapiens) (Q14994 whole entry, looked up, the tested form may be a part): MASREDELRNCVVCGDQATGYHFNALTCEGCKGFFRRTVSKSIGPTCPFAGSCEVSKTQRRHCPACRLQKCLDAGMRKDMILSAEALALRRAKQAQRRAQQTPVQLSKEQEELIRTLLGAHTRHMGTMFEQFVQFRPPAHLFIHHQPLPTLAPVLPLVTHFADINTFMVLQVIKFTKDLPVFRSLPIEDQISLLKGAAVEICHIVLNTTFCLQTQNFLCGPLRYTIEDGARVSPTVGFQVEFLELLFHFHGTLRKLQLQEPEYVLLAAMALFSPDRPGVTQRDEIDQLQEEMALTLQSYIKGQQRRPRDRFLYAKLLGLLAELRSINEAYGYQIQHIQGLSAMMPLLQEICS
Procedure, shortened: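 Transiently transfected HepG2, multiplex TRANS reporters (CAR-Gal4 chimera driving GAL4-UAS reporter). 24 h dosing. Readout: reporter transcript by RT-PCR + capillary electrophoresis, fluorescence intensity; positive direction vs DMSO.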

[13] = target: Estrogen receptor (Homo sapiens) (UniProt P03372); test: ATG_ERa_TRANS: Attagene TRANS-FACTORIAL HepG2 Assay for human Estrogen Receptor alpha (ERa) (AID 2282970; active means hit-call score of the fitted dose curve at least 0.9, where 1 is the maximum); conditions: HepG2 Attagene TRANS ERa GAL4 reporter, mRNA
Sequence of Estrogen receptor (Homo sapiens) (P03372 whole entry, looked up, the tested form may be a part): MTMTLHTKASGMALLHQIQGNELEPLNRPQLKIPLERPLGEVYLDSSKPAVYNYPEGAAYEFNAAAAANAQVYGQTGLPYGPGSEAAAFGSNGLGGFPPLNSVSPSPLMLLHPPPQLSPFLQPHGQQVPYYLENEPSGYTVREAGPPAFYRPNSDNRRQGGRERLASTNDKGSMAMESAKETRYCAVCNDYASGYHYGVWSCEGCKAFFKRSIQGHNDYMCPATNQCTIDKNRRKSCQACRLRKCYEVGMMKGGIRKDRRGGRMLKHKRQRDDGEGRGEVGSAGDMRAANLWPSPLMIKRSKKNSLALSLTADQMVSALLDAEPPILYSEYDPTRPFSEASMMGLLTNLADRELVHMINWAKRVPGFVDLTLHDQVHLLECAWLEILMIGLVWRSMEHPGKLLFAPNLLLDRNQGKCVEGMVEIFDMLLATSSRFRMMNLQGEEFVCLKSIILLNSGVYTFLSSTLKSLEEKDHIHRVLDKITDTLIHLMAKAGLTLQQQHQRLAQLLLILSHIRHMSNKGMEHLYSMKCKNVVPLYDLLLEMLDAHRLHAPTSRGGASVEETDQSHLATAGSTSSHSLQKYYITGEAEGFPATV
Procedure, shortened: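 Reporter mRNA induction after 24 hours, detected by fluorescent RT-PCR and capillary electrophoresis, gives the read-out. Cells are HepG2 transiently transfected with GAL4-UAS reporter transcription units responding to chimeric NR-Gal4. Activity is taken as gain of signal over DMSO baseline.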

[14] = target: X-box-binding protein 1 (Homo sapiens) (UniProt P17861); test: ATG_Xbp1_CIS: Attagene CIS-FACTORIAL HepG2 Assay for human X-box Binding Protein 1 (XBP1) (AID 2282972); conditions: HepG2 XBP1 cis-element reporter, Attagene multiplex; actives raise or lower the signal
Sequence of X-box-binding protein 1 (Homo sapiens) (P17861 whole entry, looked up): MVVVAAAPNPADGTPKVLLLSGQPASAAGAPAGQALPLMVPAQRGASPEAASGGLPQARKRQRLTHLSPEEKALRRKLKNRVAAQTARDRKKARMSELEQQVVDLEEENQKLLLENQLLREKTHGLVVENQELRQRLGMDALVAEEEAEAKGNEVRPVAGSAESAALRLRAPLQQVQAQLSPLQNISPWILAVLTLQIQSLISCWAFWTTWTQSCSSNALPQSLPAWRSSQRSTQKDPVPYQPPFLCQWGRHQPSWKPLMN
Procedure, shortened: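 Multiplexed cis-reporter readout in transfected HepG2 liver cells. Exposure lasted 24 hours. Activity in either direction was fitted against DMSO as negative control and baseline.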

[15] = ATG_M_19_TRANS: Attagene TRANS-FACTORIAL HepG2 Assay for M19 Transcription Factor (Internal Marker) (AID 2282974; active means hit-call score of the fitted dose curve at least 0.9, where 1 is the maximum); conditions: HepG2 Attagene TRANS-FACTORIAL M19 internal marker reporter
Procedure, shortened: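 HepG2 cells transiently transfected with multiple GAL4-UAS reporter transcription units were exposed to chemicals for 24 h. Reporter mRNA was read by RT-PCR, 6-FAM primer extension, HpaI digestion and capillary electrophoresis; gain of signal fitted relative to DMSO.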

[16] = target: Signal transducer and activator of transcription 3 (Homo sapiens) (UniProt P40763); test: ATG_STAT3_CIS: Attagene CIS-FACTORIAL HepG2 Assay for human Signal Transducer and Activator of Transcription 3 (STAT3) (AID 2282963); conditions: HepG2, Attagene cis-factorial STAT3 reporter transcription; actives raise or lower the signal
Sequence of Signal transducer and activator of transcription 3 (Homo sapiens) (P40763 whole entry, looked up, the tested form may be a part): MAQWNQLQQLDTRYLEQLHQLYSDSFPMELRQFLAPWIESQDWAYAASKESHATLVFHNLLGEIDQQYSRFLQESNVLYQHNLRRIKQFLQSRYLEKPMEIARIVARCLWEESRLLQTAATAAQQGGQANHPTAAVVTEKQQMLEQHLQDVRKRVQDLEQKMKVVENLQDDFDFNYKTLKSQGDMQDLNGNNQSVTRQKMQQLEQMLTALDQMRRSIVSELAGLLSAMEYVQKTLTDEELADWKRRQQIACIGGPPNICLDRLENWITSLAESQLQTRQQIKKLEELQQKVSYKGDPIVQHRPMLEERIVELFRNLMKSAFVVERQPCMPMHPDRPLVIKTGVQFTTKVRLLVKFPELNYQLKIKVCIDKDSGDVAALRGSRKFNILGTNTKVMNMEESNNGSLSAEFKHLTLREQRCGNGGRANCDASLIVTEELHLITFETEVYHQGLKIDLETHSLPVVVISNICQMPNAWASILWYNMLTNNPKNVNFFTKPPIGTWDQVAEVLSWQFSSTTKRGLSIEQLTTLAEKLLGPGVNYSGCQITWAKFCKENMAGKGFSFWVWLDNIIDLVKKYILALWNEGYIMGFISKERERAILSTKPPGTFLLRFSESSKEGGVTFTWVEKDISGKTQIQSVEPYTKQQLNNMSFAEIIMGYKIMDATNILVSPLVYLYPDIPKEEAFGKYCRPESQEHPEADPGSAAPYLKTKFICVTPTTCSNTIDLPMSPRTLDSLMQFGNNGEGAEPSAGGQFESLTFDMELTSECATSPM
Procedure, shortened: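 Readout: fluorescent reporter mRNA fragments resolved by capillary electrophoresis. Setup: HepG2 transfected with MRTUs reporting endogenous transcription-factor activity, dosed 24 h. Gain or loss of signal fitted bidirectionally against DMSO control.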

[17] = ATG_TGFb_CIS: Attagene CIS-FACTORIAL HepG2 Assay for human Transforming Growth Factor (TGF) (AID 2282967); conditions: HepG2 Attagene CIS TGFb reporter, mRNA transcription; actives raise or lower the signal
Procedure, shortened: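 HepG2 cells transiently transfected with cis-promoter-driven multiplexed reporter units; 24 h compound exposure. Reporter mRNA measured by RT-PCR, 6-FAM labeling, HpaI digestion and capillary electrophoresis; bidirectional fit versus DMSO baseline.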

[18] = ATG_GAL4_TRANS: Attagene TRANS-FACTORIAL HepG2 Assay for GAL4 (Internal Marker) (AID 2282976; active means hit-call score of the fitted dose curve at least 0.9, where 1 is the maximum); conditions: HepG2 Attagene TRANS GAL4 internal marker reporter
Procedure, shortened: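 RT-PCR/capillary electrophoresis readout of reporter mRNA. HepG2, transient MRTU transfection (GAL4-UAS reporters), 24 h compound exposure. Background-control endpoint, positive direction vs DMSO baseline.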

[19] = target: Steroid hormone receptor ERR1 (Homo sapiens) (UniProt P11474); test: ATG_ERRa_TRANS: Attagene TRANS-FACTORIAL HepG2 Assay for human Estrogen-Related Receptor alpha (ERRa) (AID 2282971; active means hit-call score of the fitted dose curve at least 0.9, where 1 is the maximum); conditions: HepG2 Attagene TRANS reporter, ERRa transactivation
Sequence of Steroid hormone receptor ERR1 (Homo sapiens) (P11474 whole entry, looked up, the tested form may be a part): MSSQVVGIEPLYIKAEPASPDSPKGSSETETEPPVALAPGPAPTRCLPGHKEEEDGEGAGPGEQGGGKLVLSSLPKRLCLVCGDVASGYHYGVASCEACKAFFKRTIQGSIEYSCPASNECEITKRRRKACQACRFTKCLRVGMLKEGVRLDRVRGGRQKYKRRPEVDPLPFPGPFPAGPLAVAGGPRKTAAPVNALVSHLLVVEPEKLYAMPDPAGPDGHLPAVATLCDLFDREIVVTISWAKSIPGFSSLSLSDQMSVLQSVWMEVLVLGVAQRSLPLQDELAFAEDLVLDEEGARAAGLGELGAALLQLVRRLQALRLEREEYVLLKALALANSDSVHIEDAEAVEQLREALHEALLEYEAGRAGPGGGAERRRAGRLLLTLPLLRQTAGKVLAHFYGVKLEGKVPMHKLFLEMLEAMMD
Procedure, shortened: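 Transfected HepG2, 24 h dosing, ERRa-Gal4 chimera driving GAL4-UAS reporter. Readout: reporter mRNA via RT-PCR plus capillary electrophoresis (fluorescence). Positive direction vs DMSO control.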

Measured: AC50

CCCCOC(=O)CCC(C)=O
inactive: [1] | [2] | [3] | [4] | [5] | [6] | [7] | [8] | [9] | [10] | [11] | [12] | [13] | [14] | [15]

CC(=O)OCc1ccccc1
inactive: [1] | [2] | [3] | [4] | [6] | [7] | [16] | [8] | [9] | [10] | [17] | [11] | [14] | [18]

CCCCCCCCCCCC(C)=O
active: [2] 25.6 µM | [3] 159 µM | [6] 154 µM | [7] 141 µM | [9] 161 µM | [10] 178 µM | [17] 166 µM | [13] 11.6 µM
inactive: [1] | [4] | [16] | [8] | [14] | [15] | [18]

Cc1c[nH]c(=O)[nH]c1=O
inactive: [1] | [2] | [3] | [4] | [6] | [7] | [16] | [8] | [9] | [10] | [17] | [11] | [14]

Cc1ccccc1CCO
inactive: [1] | [3] | [4] | [6] | [7] | [16] | [8] | [9] | [10] | [17] | [11] | [14] | [15]
active: [2] 26.6 µM

C1CCSC1
inactive: [1] | [2] | [3] | [5] | [6] | [7] | [9] | [10] | [17] | [11] | [19] | [14]
